# Measurements taken from PubChem BioAssay AID2536 (National Center for Advancing Translational Sciences (NCATS), 2010).
# Values without a mark were called inactive. The call rests on the fitted dose curve; in most records, active means well fitted curve in the direction sought with a large enough effect; inactive means no such curve, though single readings can be large or run the other way.
# Target: Pyruvate kinase PKM (Homo sapiens) (UniProt P14618)
# Test: Secondary Concentration-Response Assay for Activators of Human Muscle isoform 1 Pyruvate Kinase: for Probe SAR
# Conditions: purified hPK-M1, ATP production, Kinase-Glo luminescence
# Text: NIH Chemical Genomics Center [NCGC]
# Matthew G. Vander Heiden, M.D., Ph.D. [Harvard Medical School, 77 Avenue Louis Pasteur, Boston, MA 02115]
# Human pyruvate kinase […] (hPK-M1) enzyme was supplied as a highly purified (>95% pure) preparation from Harvard Medical School and assayed for its ability to generate ATP from ADP using phosphoenolpyruvate (PEP) as a substrate. ATP generation was detected in a coupled reaction by luciferase-mediated luminescence, an ATP-dependent process. Pyruvate kinase substrates, PEP and ADP, were present in the assay at Km and approximately 10-fold below Km respectively. The enzyme was assayed at an intermediate level of activity to screen for both inhibitors and activators.
# NCGC Assay Protocol Summary for M1-isoform:
# Three uL of substrate mix (at r.t.) in assay buffer (50 mM Imidazole pH7.2, 50 mM KCl, 7 mM MgCl2, 0.01% Tween 20, 0.05% BSA) was dispensed into white solid bottom 1,536 well microtiter plates so that the final concentrations of substrates in the assay were 0.1 mM ADP and 0.5 mM PEP. 23 nL of compound were delivered by a pin tool and 1 uL of enzyme mix (final concentration of 1 nM) in assay buffer (4 degree Celsius) was added. Plates were incubated at room temperature for 1 hour. Two uL of detection mix (Kinase-Glo, Promega; at 4 degree Celsius protected from light) was added and luminescence read by a ViewLux (Perkin Elmer) at 1 second exposure/plate. Data were normalized to the uninhibited (row 31). Additionally, a no enzyme and 5-fold enzyme control was dispensed in row 32, split equally between the two conditions.
# Sequence of Pyruvate kinase PKM (Homo sapiens) (P14618 whole entry, looked up, canonical isoform): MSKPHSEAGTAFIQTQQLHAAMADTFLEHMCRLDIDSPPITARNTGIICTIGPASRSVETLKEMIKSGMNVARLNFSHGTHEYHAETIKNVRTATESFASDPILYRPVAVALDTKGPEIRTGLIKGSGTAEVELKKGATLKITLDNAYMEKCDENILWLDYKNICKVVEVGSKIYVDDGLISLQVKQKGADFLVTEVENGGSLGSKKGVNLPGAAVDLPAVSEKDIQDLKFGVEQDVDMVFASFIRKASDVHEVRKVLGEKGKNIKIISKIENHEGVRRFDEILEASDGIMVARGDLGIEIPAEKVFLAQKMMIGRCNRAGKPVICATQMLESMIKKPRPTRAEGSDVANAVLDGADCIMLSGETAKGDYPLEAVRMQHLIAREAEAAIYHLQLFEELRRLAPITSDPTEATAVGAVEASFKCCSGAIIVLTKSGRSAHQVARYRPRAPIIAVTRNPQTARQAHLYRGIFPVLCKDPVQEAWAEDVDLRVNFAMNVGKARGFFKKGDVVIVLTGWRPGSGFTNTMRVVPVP
row,SMILES,max response
1,Cc1ccc(NS(=O)(=O)c2ccc3c(c2)CC(=O)N3)cc1C,23.4%
2,COc1cccc(Cn2ncc3c4sc(S(C)=O)cc4n(C)c3c2=O)c1 (stereo not given),3.1%
3,O=C1CCc2cc(S(=O)(=O)Nc3ccc4ncccc4c3)ccc2N1,-1.75%
4,Cc1ccc(NS(=O)(=O)c2cc3c(cc2C)OCC(=O)N3)cc1C,2.47%
5,N#Cc1ccc(NS(=O)(=O)c2ccc3c(c2)CCC(=O)N3)cc1,5.23%
6,CC(=O)N1c2ccc(S(=O)(=O)Nc3ccc(C)c(C)c3)cc2CC1C (stereo not given),13.1%
7,Cc1ccc(NS(=O)(=O)c2cc3c(cc2Cl)CCC(=O)N3)cc1Cl,4.8%
8,CC(C)Nc1cccc(S(=O)(=O)N2CCCN(S(=O)(=O)c3ccc4c(c3)OCCO4)CC2)c1,4.41%
9,O=C1CCc2cc(Cl)c(S(=O)(=O)Nc3ccc(Cl)c(Cl)c3)cc2N1,1.66%
10,Cc1ccc(NS(=O)(=O)c2cc3c(cc2F)NC(=O)CC3)cc1Cl,4.95%
